Reference: ChEMBL document CHEMBL3988442, “University of Dundee, Small-Polar-MMV Screening Library” (2021)
Out of some 48,000 compounds screened, about 13,000 (27%) showed an effect of 50% or more. Some of the results follow.

tested on: Wolbachia pipientis; assay: Anti-Wolbachia Cell-Based Screen; type: functional; parameters: scale not given: in the data most compounds retested in dose-response had high values; settings: 5 µM

Compound | Percent Effect [%]
Cc1ccccc1C(=O)N1CC[C@@H](N2CCC(O)CC2)[C@H](O)C1 | 2.362
CCN(CC)C(=O)N1CCN(CCc2ccncc2)CC1 | 2.653
CN(C)C(=O)N1CCCC2(CCN(Cc3ccc(Cl)c(F)c3)C2)C1 (stereo not given) | 2.484
O=c1[nH]c(CCN2CCN(CC(F)(F)F)CC2)nc2ccccc12 | -18.37
CCOc1cc(C)ccc1NS(=O)(=O)c1cc(C)c(C(=O)O)s1 | -7.525
Cc1cccc2nc(CN3CCCC(C)C3)cc(=O)n12 (stereo not given) | 12.06
Cc1nc(C(C)C)sc1C(=O)NS(=O)(=O)c1ccc(C#N)cc1 | -14.12
CC(C)Oc1ccc(CSc2nnc(CN3CCCC3=O)o2)cc1 | -8.061
CC(=O)Nc1ccc2nc(-c3nccn3CC(C)(C)CO)ccc2c1 | 3.908
O=C(Nc1ccccc1)c1cccc(S(=O)(=O)NC[C@@H]2C[C@H](F)CN2)c1 | 3.3
Cc1cc(N(C)Cc2cc(C(C)(C)C)n[nH]2)nc(-c2cccnc2)n1 | -3.665
CC(C)N1CCC(O)(CNC(=O)CC2OCCc3ccccc32)CC1 (stereo not given) | -11.76
CC1CN(C(=O)NCCNc2cnccn2)CCO1 (stereo not given) | 93.32
CCNC(=O)C1(Cc2cc(-c3ccc(C)cc3)no2)CCCN(C)C1 (stereo not given) | 151.7
CC(=O)N1CCC2(CCCN(C(=O)CCN3CCCCC3)C2)C1 (stereo not given) | -26.8
CS(=O)(=O)N1CCCCCC1c1cc(-c2ccc(F)cc2)no1 (stereo not given) | 132.6
COCCCN1CC2(CCN(C(=O)c3ccc(=O)n(C)c3)CC2)CC1=O | 118.9
Cc1nc(C)n(CC2CCCN2CCOc2ccc(C#N)cc2)n1 (stereo not given) | -3.46
CN(C)c1ccc(CC2CCN(c3cnccn3)CC2)nn1 | 90.64
CC1(C)CCN(S(=O)(=O)N2CCCC(c3cccc(C(=O)O)c3)C2)CC1 (stereo not given) | 0.9326
Cc1nn(C(C)C)c(C)c1S(=O)(=O)Nc1cccc(C(=O)O)c1 | 0.846
O=C(CC(F)(F)F)N1CCc2[nH]nc(-c3ccc4c(c3)OCO4)c2C1 | -1.74
Cn1cc(-c2nnc3sc(C4CC4)nn23)cn1 | 89.59
Cc1ccc(C(C)(O)CNC(=O)c2scnc2C)o1 (stereo not given) | -6.969

Compound | Percent Effect [%]
Cc1nc(CNC(C(=O)N2CCOCC2)C(C)C)oc1C (stereo not given) | -5.352
c1cnc(N2C[C@H]3CCC[C@@H](CN4CCCC4)[C@H]3C2)nc1 | -23.6
CCC1(CO)CCCN(C(=O)c2ccc(N3CCN(C)CC3)cc2)C1 (stereo not given) | -10.61
O=C(O)c1cc2c(nc1-c1ccncc1)CCN(Cc1ccoc1)CC2 | -1.034
CCc1ncc2c(n1)CN(CCCOc1ccc(C#N)cc1)CC2 | -6.685
CCNC(=O)c1ncn2c1CN(C)S(=O)(=O)c1ccccc1-2 | 6.974
CN(C)CCNC(=O)c1cc2n(n1)CCN(C(=O)CC(C)(C)C)C2 | 4.361
Cc1nc(NC(=O)CN2CCOC(Cn3cccn3)C2)sc1C (stereo not given) | -8.379
CC(C)(C)c1coc([C@@H]2COCCN2Cc2c[nH]cn2)n1 | -1.373
Cn1cc(-c2nc(C3CCN(CC4CC4)CC3)cc3c2ncn3C)cn1 | -12.1
O=C(c1nc2sccn2c1-c1ncc[nH]1)N1CCCCC1 | 87.63
Cc1ccc(-c2nc(CC(=O)NCC3CCCN(C(C)C)C3)cs2)o1 (stereo not given) | 19.88
CC(C#N)CSc1ccccc1NCC(=O)Nc1ccccc1 (stereo not given) | -8.038
Cn1ncc2c1NC(=O)CC2c1cc2c(cc1Cl)OCO2 (stereo not given) | -77.33
Cc1ccc(CN2CCOC3(CCN(C(=O)C4CC=CC4)CC3)C2)cc1.O=C(O)C(F)(F)F | 15.78
CN(C)CCOc1cccc(CN2CCCC3(C2)CN(C)C(=O)O3)c1 (stereo not given) | 103.2
Cl.O=C(Nc1nc2c(s1)CNCC2)NC1CCCC1 | 156.5
CN(Cc1cc2n(n1)CCCNC2)Cc1ccno1 | -18.26
CN(C)CCO[C@H]1CN(Cc2cccc(C#N)c2)[C@@H]2COC[C@H]12.O=C(O)C(F)(F)F.O=C(O)C(F)(F)F | -16.47
Cc1ccc(S(=O)(=O)NC(=O)c2cccc(OCC(N)=O)c2)s1 | -0.7122
CC(Nc1ccn(CCS(C)(=O)=O)n1)c1ccc(C#N)cc1 (stereo not given) | -8.389
O=C(N[C@H]1CCCC[C@@H]1O)c1ccc2nc(-c3ccccc3)[nH]c2c1 | 121.7
CCOc1nnc(CN(CC)CC(=O)NC(C)C)s1 | 101.2
CCC(CO)N(CC=C(C)C)Cc1ccsc1 (stereo not given) | -1.911

Compound | Percent Effect [%]
CCN(CC)C(=O)c1ccc(-n2ncc(C#N)c2N)cc1 | 113.8
Cc1nc(CNC(C)c2cccc(S(=O)(=O)N(C)C)c2)no1 (stereo not given) | -7.216
Cc1ccc(CC(=O)N2C[C@@H](CN(C)C)[C@@H](CO)C2)cc1C | -3.019
CC(=O)NCCCNCc1cc(F)ccc1Br | 10.59
O=C(O)C(F)(F)F.O=C(O)C(F)(F)F.c1ccc(OCc2n[nH]c3c2CN(CC2CC2)C3)nc1 | 5.634
Cc1ccnc(OC[C@]23COC[C@H]2CN(C(=O)c2ccnn2C)C3)n1 | 78.09
CCN(CC)Cc1ccc(C(=O)NC2CCc3cc(Br)ccc32)o1 (stereo not given) | -2.859
Cc1ccn(-c2ccc(C(=O)N3CCCC(n4ccnc4)C3)cc2)n1 (stereo not given) | 4.214
Cn1nc(Cn2cccc2)c2c1CN(Cc1ccoc1)C2.O=C(O)C(F)(F)F | -1.566
CCCS(=O)(=O)N1CCC(c2ccc(OC)cc2)CC1 | -3.773
Cc1nc(COCC2CNCc3nccn3C2)cs1 (stereo not given) | 1.667
O=C(NCCN1CCCCC1)c1ccn(-c2ccccc2)n1 | 106.8
CC(C)c1cc(C(=O)N(C)Cc2cccc3ncccc23)n(C)n1 | -7.2
CCC(C)NC(=O)CS(=O)(=O)Cc1cc(Cl)ccc1OC (stereo not given) | 28.04
c1cc(CNCC2CNc3ccnn3C2)cc(N2CCCCC2)n1 (stereo not given) | 12.93
c1ccc(-c2nc(CCNCc3ccccn3)co2)cc1 | 85.74
COc1ccc(CN2Cc3nnn(C)c3C(COCCN(C)C)C2)cc1.O=C(O)C(F)(F)F.O=C(O)C(F)(F)F (stereo not given) | 106.7
CCOc1cc(CNC(=O)c2cc(-c3ccccn3)no2)ccn1 | -5.804
CC(C)N1CCCC2(CCN(c3nccc(C(F)(F)F)n3)C2)C1=O (stereo not given) | -9.493
CC(C)c1noc(CCC(=O)NCC(c2ccco2)N2CCCC2)n1 (stereo not given) | -11.99
Fc1cnc(N2CCCn3c(CN4CCOCC4)nnc3C2)nc1.O=C(O)C(F)(F)F.O=C(O)C(F)(F)F | -2.409
CN(CCN1CCCC1=O)S(=O)(=O)CC1CCCC1 | -3.28
COCC(=O)NC(Cc1cc(N(C)C)nc(C2CC2)n1)c1ccccc1 (stereo not given) | 113.9
CN1CCC/C1=N\S(=O)(=O)c1ccc(NC(=O)c2ccc(Cl)s2)cc1 | 40.68

Compound | Percent Effect [%]
Cc1nc(CN2CCO[C@@H]3CN(C(=O)NC(C)C)CC[C@@H]3C2)cs1.O=C(O)C(F)(F)F | -13.31
COc1ncccc1NC(=O)NC1CCCN(c2ncccn2)C1 (stereo not given) | 123
COCc1nc2cc(NCc3csc(C)n3)ccc2o1 | -10.85
COCCCN1C(=O)CC[C@H]2CN(Cc3ncc[nH]3)CC[C@H]21 | -5.769
Cc1nn(C(C)C)c(C)c1NC(=O)c1ccccc1 | -6.028
CN(C)c1cc(CNC(=O)Nc2nccs2)ccn1 | 125
CC(C)Oc1ncnc2c1CCN(c1cc(C(F)(F)F)ncn1)CC2 | -5.603
Cc1nn(C)c2nc(N(Cc3ccccc3)CC3CCCO3)sc12 (stereo not given) | 6.104
CCc1nnc2n1CCN(C(=O)c1cc(Br)c[nH]1)C2 | 2.696
CCC(CC)C(=O)N1CCN(Cc2cc(-c3ccncc3)nn2C)CC1 | 102.3
CCc1ncc2c(n1)CN(C(=O)c1c(C)[nH]c3c1C(=O)CCC3)C2 | 17.5
CCC(=O)N1CC[C@H](O)[C@@H]1Cc1ccccc1 | 99.45
Nc1nc2c(c(NC(=O)Nc3ccccc3)n1)CCCC2 | -9.493
Cn1cc(CN2CCc3nc4ccccc4c(=O)n3CC2)cn1 | 97.31
O=C(CCc1cccc(F)c1F)N1CCCC(n2cncn2)C1 (stereo not given) | 102.1
CNC(=O)Cc1noc(Cc2cccc(Br)c2)n1 | 1.573
Cc1cc(N2CCN(C(=O)CCc3scnc3C)CC2)nc(N)n1 | 8.877
CC(OCC1CC1)C(=O)NCc1cccc(CN2CCCC2=O)c1 (stereo not given) | 3.012
O=C(CCN1CCCO1)N1CC[C@@H](CNC(=O)N2CCCC2)[C@H](O)C1 | 5.965
Cc1ccc(CN2Cc3nnn(C)c3C(COCc3ccccc3)C2)s1.O=C(O)C(F)(F)F (stereo not given) | 113.4
Cc1nnc(N2CCCC2)c(C(N)=O)c1C | -23.35
Cc1cnc(NCc2ccncc2)nc1-c1cnn(C)c1 | 107.1
Cn1ccc2c(C(=O)NCCCN3CCCC3)cccc21 | 7.133
